Test results reported in PubChem BioAssay AID1850 (Southern Research Specialized Biocontainment Screening …, 2009).
About 1,000 (0.32%) of roughly 310,000 compounds were called active. The rule behind the calls is not given here. These entries were drawn from the full list. Results with a measured potency or affinity are listed apart. Where a SMILES comes first, the peptide text is derived from it. The star is where a group is joined. Boc = CC(C)(C)OC(=O)*

Experiment: Inhibition of PhoP regulon, Salmonella typhi GFP reporter cells, confirmation, 4 h (AID 1850);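 note: 0% = induced wells with vehicle and 100% = uninduced wells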
Conditions: Salmonella Typhi PhoP-promoter GFP reporter, fluorescence, at 50 µM, stronger effect = higher value

SMILES	inhibition
Cc1ccc([N+](=O)[O-])cc1S(=O)(=O)NCc1cccnc1	-0.437% (inactive)
COc1ccc(CC(=O)NC(C)C2COc3ccccc3O2)cc1OC (stereo not drawn)	0.47% (inactive)
O=C(NNS(=O)(=O)c1ccc(Cl)cc1)c1cccc(S(=O)(=O)N2CCOCC2)c1	6.08% (inactive)
CC1CCN(C2CC(=O)N(c3ccccc3)C2=O)CC1 (stereo not drawn)	-1.51% (inactive)
CC1(C)Cc2cccc(OCC(=O)OCC(=O)NCc3ccc(F)cc3)c2O1	5.2% (inactive)
CC1(NC(=O)c2cccc(S(=O)(=O)N3CCN(c4ccccc4)CC3)c2)CCS(=O)(=O)C1 (stereo not drawn)	-4.48% (inactive)
CN1CC(C(=O)c2ccc(Cl)cc2)C(c2ccccc2F)C1 (stereo not drawn)	-5.31% (inactive)
CN1CC(C(=O)c2ccc(Cl)cc2)C(c2ccccc2)C1 (stereo not drawn)	-0.32% (inactive)
CN(C)Cc1cnc2ccc(Cl)cn12	2.3% (inactive)
COc1ccc(/C=N\NS(=O)(=O)c2ccc(C)cc2)cc1COc1ccccc1[N+](=O)[O-]	2.43% (inactive)
Cc1ccc(CNC(=O)CSc2ncc(C(=O)Nc3ccccc3)c(=O)n2C)cc1	6.4% (inactive)
CC(C)(C)OC(=O)N1CCC[C@@H]1CO	-5.17% (inactive)
CC(C)CC(NC(=O)OC(C)(C)C)C(=O)NC(C(=O)N1CCCC1C(N)=O)C(C)C (stereo not drawn) (Boc-Leu-Val-Pro-NH2; configuration not given here)	-15.4% (inactive)
O=c1[nH]c(=O)n(CCC2=CCCCC2)c(O)c1C=NC1CCN(Cc2ccccc2)CC1	5.62% (inactive)
CC1CCCCN1CC(=O)c1ccc2cc[nH]c2c1 (stereo not drawn)	-0.31% (inactive)
Cc1ccc(CC2S/C(=C(/C#N)C(=O)NCc3ccco3)N(c3ccccc3)C2=O)cc1 (stereo not drawn)	-3.66% (inactive)
Cc1ccc(S(=O)(=O)NC(=NC2CCCCC2)c2ccccc2)cc1	5.09% (inactive)
COc1ccc(O)c(/C=N/Nc2nc3ccccc3[nH]2)c1	7.61% (inactive)
O=[N+]([O-])c1ccc(/C=N/Nc2ccccn2)cc1	-0.36% (inactive)
COc1cc([N+](=O)[O-])cc(/C=N/NC(=O)CSc2nnc(-c3ccccc3)n2C)c1O	-13.2% (inactive)
CC(=O)Nc1nonc1NC(=O)CSc1ccccn1	2.24% (inactive)
Cc1nonc1NC(=O)CSc1ccccn1	6.57% (inactive)

SMILES	inhibition
CCN(CC)c1ccc(/C=N/Nc2nc3ccccc3[nH]2)c(O)c1	13.9% (inactive)
O=[N+]([O-])c1cccc(/C=N/Nc2ccccn2)c1	8.41% (inactive)
COc1cc([N+](=O)[O-])cc(/C=N/NC(=O)Cn2nccc2C)c1O	14.4% (inactive)
COc1cccc(N2CCN(C(=O)C3CCN(S(=O)(=O)c4ccc5c(c4)oc(=O)n5C)CC3)CC2)c1	8.62% (inactive)
Cc1ccc(C)c(-c2csc(-c3cccnc3)n2)c1	1.2% (inactive)
COc1ccc(-c2cc(-c3ccc(O)cc3)nc(N)c2C#N)cc1	-1.2% (inactive)
N#C/C(=C\c1ccccc1Cl)C(=O)Nc1ccccn1	2.25% (inactive)
COC(=O)COc1ccc(C(C2C(=O)CC(C)(C)CC2=O)C2C(=O)CC(C)(C)CC2=O)cc1	-2.61% (inactive)
NC(=S)NNC(=O)c1cccc(Br)c1	-6.69% (inactive)
Cc1ccc(-n2nc(C)c(C(C)(O)C(F)(F)F)c2N)cc1 (stereo not drawn)	9.79% (inactive)
O=C(NC(Cc1ccccc1)C(=O)O)/C(=C\c1ccccc1)NC(=O)c1ccc(Br)o1 (stereo not drawn)	-5.27% (inactive)
COc1cccc(NC(=O)c2ccc(NC(=O)C(C)C)cc2)c1	-3.48% (inactive)
Cc1ccc(N2N=C(c3ccc(F)cc3)CC2c2ccco2)cc1 (stereo not drawn)	-33.1% (inactive)
CC1CN(C(=O)COC(=O)c2ccc(N(C)C)cc2)CC(C)O1 (stereo not drawn)	1.66% (inactive)
COc1ccc(CC(=O)OCC(=O)N(C)C2CCS(=O)(=O)C2)cc1OC (stereo not drawn)	-0.6% (inactive)
O=C(CSc1ccccn1)N/N=C/c1ccccc1[N+](=O)[O-]	-6.71% (inactive)
Cc1ccnn1CC(=O)N/N=C/c1c[nH]c2ccccc12	2.22% (inactive)
Cc1nn(C)cc1/C=N/NC(=O)CSc1ccccn1	3.55% (inactive)
O=C(CSc1nc2ccccc2s1)N/N=C/c1ccccc1C(=O)O	10.8% (inactive)
O=C(CSc1nc2ccccc2s1)NCc1cc([N+](=O)[O-])ccc1O	-40.6% (inactive)
O=C(CSc1ccccn1)N/N=C/c1cccc([N+](=O)[O-])c1	1.33% (inactive)
